# Measured potencies and affinities stand elsewhere. Calls of active or inactive are those of the source. No rule for the calls is given here.
# Target: Plasmodium falciparum protein kinase 6 (PK6, PF3D7_1337100) (UniProt Q8IDW1)
# Test: PfPK6 kinase inhibitors, biochemical, TCAMS library (AID 1159586)
# Conditions: recombinant PfPK6, Kinase-Glo ATP depletion luminescence
# Plasmodium falciparum protein kinase 6 (PK6, PF3D7_1337100), sequence (Q8IDW1 1-305): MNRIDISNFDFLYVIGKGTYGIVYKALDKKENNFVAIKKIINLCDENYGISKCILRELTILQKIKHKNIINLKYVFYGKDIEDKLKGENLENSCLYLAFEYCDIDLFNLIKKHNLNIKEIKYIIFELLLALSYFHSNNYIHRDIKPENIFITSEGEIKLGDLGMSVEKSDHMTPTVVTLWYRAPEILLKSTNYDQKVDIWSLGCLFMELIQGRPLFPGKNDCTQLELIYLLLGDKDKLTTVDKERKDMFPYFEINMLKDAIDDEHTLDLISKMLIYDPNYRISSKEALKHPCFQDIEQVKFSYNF
row,Compound,outcome
1,COc1cccc(C(=O)[C@H]2C[C@@H]2CN(C)CCC(O)c2ccc(Cl)c(Cl)c2)c1 (stereo not given in full),inactive
2,Cc1ccc(Cn2ncc(N3CCC(N)CC3)c(Cl)c2=O)cc1NC(=O)Nc1ccc(-c2ccccc2)cc1,inactive
3,CN(C)Cc1ccc(O)c(-c2ccc(C(C)(C)C)cc2)n1,inactive
4,COc1cc2nc(NCCCN3CCCCC3)nc(NCc3ccccc3)c2cc1OC,inactive
5,CC(C)CCN1CCC(Oc2ccc(NC(=O)c3cccs3)cc2Cl)CC1,inactive
6,N#Cc1ccc(N[C@@H](CC2CCCCC2)C(=O)N[C@@H]2CCCc3ccccc32)c2ccccc12,inactive
7,Cc1ccc(NC(=O)c2ccc3ncccc3c2)cc1OC1CCN(Cc2ccc(F)cc2)CC1,inactive
8,CCOc1ccc(-c2nc(NC(=O)COc3ccc(OC)cc3)sc2C)cc1,inactive
9,O=C(Nc1ccc2c(c1)CCC2)c1ccc(CN2CCCN(Cc3cccc(O)c3)CC2)cc1,inactive
10,CN1CCN(c2ccnc3cc4c(cc23)N(C(=O)Nc2ccc(-c3ccncc3)c3ccccc23)CC4)CC1,inactive
11,Clc1ccc(OCCC2CCN(CCCCCCN3CCCCC3)CC2)cc1Cl,inactive
12,Cc1cc(N2CCCC2=O)ccc1-c1ccc(C(=O)N2CCC(Oc3cccc(Cl)c3)CC2)cc1,inactive
13,c1ccc(CCNCc2ccc(-c3cccc(CNc4ccc5ncccc5c4)c3)cc2)cc1,inactive
14,CC(C)(C)OC(=O)N1CCN(c2ccccc2NC(=O)c2cccc(C(F)(F)F)c2Oc2ccc(F)cc2)CC1,inactive
15,N#CCCN1CCN(Cc2ccc(-c3ccc(-c4nc5ccc(F)cc5[nH]4)s3)cc2)CC1,inactive
16,CCOC(=O)NC1=NC(C)(C)N(OCCCOc2cc(Cl)c(Cl)cc2Cl)C(N)=N1,inactive
17,Cc1ccc(-n2c(=O)c3cccnc3n2CC(=O)Nc2cccc(C)c2C)cc1,inactive
18,COc1cccc(NC(=O)Cn2c(C)c(C#N)c3ccccc32)c1,inactive
19,CN(C)CC(O)C(O)(c1ccccc1)c1ccc(F)cc1 (stereo not given),inactive
20,Cc1[nH]c(C)c(Cc2ccc(Oc3ccc(OC(F)(F)F)cc3)cc2)c(=O)c1Br,inactive

row,Compound,outcome
1,C=CCC(C)n1ncc2c3c(N)nc(N)nc3ccc21 (stereo not given),inactive
2,CC(C)N1CCN(c2ccc(OCCCCN3CCN(c4cccc(Cl)c4Cl)CC3)c(C(F)(F)F)c2)CC1,inactive
3,FC(F)(F)c1ccc2nc(-c3cccc(-c4cccc(CNCCc5ccncc5)c4)c3)[nH]c2c1,inactive
4,O=C(C=Cc1ccccc1)Nc1ccc(C#CC=Cc2ccc(NC(=O)C=Cc3ccccc3)cc2)cc1,inactive
5,CC1CN(Cc2ccccc2)CCN1c1ccc(NC(=O)c2cccs2)cc1 (stereo not given),inactive
6,CC1(C)N=C(N)N=C(N)C1c1ccc(Cl)c(Cl)c1 (stereo not given),inactive
7,CN1CCC(NCc2ccc(-c3ccc(S(=O)(=O)NCc4ccccc4)cc3)cc2)CC1,inactive
8,CC(C)CCN1CCC(Oc2cccc(NC(=O)c3ccc(C(F)(F)F)cc3)c2)CC1,inactive
9,Cc1cccc2[nH]c(-c3ccc(-c4cccc(NC(=O)Cc5cnc[nH]5)c4)cc3)nc12,inactive
10,O=C(Nc1ccccc1N1CCOCC1)c1ncoc1-c1ccccc1C(F)(F)F,inactive
11,COc1cccc(C2(c3cccc(OC)c3)N=C(N)N(CCCc3ccccc3)C2=O)c1,inactive
12,Cc1cccc2[nH]c(-c3ccc(-c4ccc(CN5CCN(CC6CCCN(C)C6)CC5)cc4)cc3)nc12 (stereo not given),inactive
13,O=S(=O)(Nc1ccc(CCN2CCC(N3CCCCC3)CC2)cc1)c1ccc2ccccc2c1,inactive
14,CCCc1ccc(S(=O)(=O)NC2CCN(C(=O)Nc3ccc(I)cc3)CC2)cc1,inactive
15,CNC(=O)c1cnc(Nc2ccc(N3CCN(C)CC3)c(C)c2)nc1NC,inactive
16,C[C@H]1CN(Cc2cccc(-c3cc(CNC(=O)c4cccc(CC5CCN(C)CC5)c4)ccc3F)c2)CCN1C,inactive
17,C=CCn1c(=N)c(C(=O)NC2CCCCC2)cc2c(=O)n3cccc(C)c3nc21,inactive
18,O=C(/C=C/c1ccc(Cl)c(Cl)c1)N1CCC(CCN2CCc3[nH]c4ccccc4c3C2)CC1,inactive
19,CCC(C)OC(=O)C1=C(C)NC2=C(C(=O)CC(c3ccc(OC)c(OC)c3)C2)C1c1ccc(O)cc1 (stereo not given),inactive
20,CCc1ccc(N2C(=O)C3C(Cc4ccc(OC(C)(C)C)cc4)NC4(C(=O)N(Cc5ccccc5)c5ccc(F)cc54)C3C2=O)cc1 (stereo not given),inactive

# Source: PubChem BioAssay
